A short description of test [1]: NCI Yeast Anticancer Drug Screen. Data for the rad50 strain (AID 155).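 Also: 0% = growth of vehicle-only cultures of the same strain.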 As to conditions: S. cerevisiae rad50 strain growth inhibition, active compounds read high. The gist of the method:
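Vehicle-treated cultures provide the reference for the growth inhibition reported for compound-exposed, repair-deficient yeast.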

Test [2] in a line: NCI Yeast Anticancer Drug Screen. Data for the mec2-1 strain (AID 157). As to conditions: S. cerevisiae mec2-1 strain, active compounds read high. The gist of the method:
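Vehicle-treated cultures served as reference for growth inhibition of compound-exposed mec2-1 yeast.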

Test [3] in a line: NCI Yeast Anticancer Drug Screen. Data for the sgs1 mgt1 strain (AID 161).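 Also: 0% = growth of cultures given vehicle only.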 The settings on record: S. cerevisiae sgs1 mgt1 strain, active compounds read high. The method in brief: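 Inhibition of yeast growth, normalised to vehicle-treated controls, is reported for a strain bearing genetic alterations in DNA damage repair.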
Test [4] is described as follows: NCI Yeast Anticancer Drug Screen. Data for the cln2 rad14 strain (AID 165).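 Also: 0% = growth equal to vehicle treated cultures.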 As to conditions: S. cerevisiae cln2 rad14 strain, active compounds read high. The gist of the method: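 Each compound was tested on cln2 rad14 yeast. Inhibition of growth was calculated against vehicle-exposed controls.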
Test [5] can be described thus: NCI Yeast Anticancer Drug Screen. Data for the bub3 strain (AID 167). As to conditions: S. cerevisiae bub3 mutant strain, active compounds read high. The gist of the method: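 Mutant yeast screening strain plus compound; vehicle-treated cultures serve as the 0% inhibition reference.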
The nature of test [6]: NCI Yeast Anticancer Drug Screen. Data for the mlh1 rad18 strain (AID 175). As to conditions: S. cerevisiae mlh1 rad18 strain growth inhibition, active compounds read high. The method in brief:
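Vehicle-treated cultures served as the reference for growth inhibition in a yeast strain carrying DNA damage repair alterations exposed to each compound.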

Where [7] appears, read: at 5.0 µM (retest, dose inferred, filed as 0.5).
The mark [8] stands for this setting: at 50.0 µM (retest, dose inferred, filed as 5.0).

This is an account of results in PubChem BioAssay (NCI).

This is part of a sample that, as a whole, favours compounds with a hit. Of some 79,000 tested, about 15% had one in any assay. A number with no mark means an inactive call. The source made the active and inactive calls. Rule as the data show it: active = growth inhibition above about 70%; inactive = the rest.

Consider `CCCCCCN(CCCCCC)CC(O)c1cc(-c2ccccc2)nc2c(O)cccc12` (stereo not given), for which the growth inhibition is 4% in test [1] (setting [7]); 56% in test [1] (setting [8]); 23.7% in test [1] (at 50.0 µM); 7% in test [2] (setting [7]); 73% (active) in test [2] (setting [8]); 22.6% in test [2] (at 50.0 µM). Besides, the growth inhibition in test [3] (setting [7]) is -118%; in test [3] (setting [8]), 95% (active); in test [3] (at 50.0 µM) it was 93.8% (active); in test [4] (setting [7]), 4%; in test [4] (setting [8]), 42%; in test [4] (at 50.0 µM), 8.2%. The growth inhibition is 8% in test [5] (setting [7]); 92% (active) in test [5] (setting [8]); 40% in test [5] (at 50.0 µM); 30% in test [6] (setting [7]); 87% (active) in test [6] (setting [8]); 33.5% in test [6] (at 50.0 µM).
On to `O/N=C/c1cc(Cl)cc(Cl)c1O`, for which the growth inhibition was 96% (active) in test [1] (setting [7]); 96% (active) in test [1] (setting [8]); 97.7% (active) in test [1] (at 50.0 µM); 93% (active) in test [2] (setting [7]); 89% (active) in test [2] (setting [8]); 95.1% (active) in test [2] (at 50.0 µM). The growth inhibition in test [3] (setting [7]) was 53%; in test [3] (setting [8]) it was 47%; in test [3] (at 50.0 µM), 98% (active); in test [4] (setting [7]), 80% (active); in test [4] (setting [8]), 94% (active); in test [4] (at 50.0 µM) it was 96.7% (active). Also, the growth inhibition in test [5] (setting [7]) was 85% (active); in test [5] (setting [8]), 94% (active); in test [5] (at 50.0 µM), 73.5% (active); in test [6] (setting [7]), 97% (active); in test [6] (setting [8]) it was 95% (active); in test [6] (at 50.0 µM), 97.8% (active).
On to `CCN(CC)Cc1cc(N=Nc2c(O)ccc3c(N=Nc4ccc(O)c(CN(CC)CC)c4)c(O)ccc23)ccc1O`, for which the growth inhibition in test [1] (setting [7]) is 62%; in test [1] (setting [8]), 86% (active); in test [1] (at 50.0 µM), 96.4% (active); in test [2] (setting [7]) it was -2%; in test [2] (setting [8]), 53%; in test [2] (at 50.0 µM), 85.4% (active). Also, the growth inhibition in test [3] (setting [7]) was 1%; in test [3] (setting [8]), 76% (active); in test [3] (at 50.0 µM), 94.3% (active); in test [4] (setting [7]), -7%; in test [4] (setting [8]) it was 56%; in test [4] (at 50.0 µM) it was 56.6%. Besides, the growth inhibition was -1% in test [5] (setting [7]); 61% in test [5] (setting [8]); 65.8% in test [5] (at 50.0 µM); -1% in test [6] (setting [7]); 72% (active) in test [6] (setting [8]); 93.7% (active) in test [6] (at 50.0 µM).
For `COc1cc2c(ccc3cc4cccc[n+]4cc32)c(Br)c1OC`, the growth inhibition in test [1] (setting [7]) is 0%; in test [1] (setting [8]), 44%; in test [1] (at 50.0 µM) it was 76.8% (active); in test [2] (setting [7]), -6%; in test [2] (setting [8]), 73% (active); in test [2] (at 50.0 µM), 42.5%. For the same molecule, the growth inhibition in test [3] (setting [7]) was -7%; in test [3] (setting [8]), 39%; in test [3] (at 50.0 µM), 73.2% (active); in test [4] (setting [7]), -8%; in test [4] (setting [8]), 13%; in test [4] (at 50.0 µM) it was 20.4%. Moreover, the growth inhibition was -5% in test [5] (setting [7]); 46% in test [5] (setting [8]); 10.4% in test [5] (at 50.0 µM); 4% in test [6] (setting [7]); 75% (active) in test [6] (setting [8]); 67.8% in test [6] (at 50.0 µM).
`Cc1ccc(/C=C/C(=O)c2cc(CN(C)C)c(O)c(CN(C)C)c2)cc1`: the growth inhibition was 1% in test [1] (setting [7]); 5% in test [1] (setting [8]); 41.9% in test [1] (at 50.0 µM); 0% in test [2] (setting [7]); 25% in test [2] (setting [8]); -1.25% in test [2] (at 50.0 µM). Besides, the growth inhibition in test [3] (setting [7]) was -1%; in test [3] (setting [8]), 11%; in test [3] (at 50.0 µM), -9.5%; in test [4] (setting [7]), 4%; in test [4] (setting [8]), -4%; in test [4] (at 50.0 µM), 55.6%. The growth inhibition in test [5] (setting [7]) was 3%; in test [5] (setting [8]) it was 8%; in test [5] (at 50.0 µM) it was -3.35%; in test [6] (setting [7]), -2%; in test [6] (setting [8]) it was 23%; in test [6] (at 50.0 µM), 1.4%.
For the molecule `Cc1cc(N/N=C/c2cccc3ccccc23)c2cc3c(cc2n1)OCO3`, the growth inhibition in test [1] (setting [7]) was 7%; in test [1] (setting [8]), 72% (active); in test [1] (at 50.0 µM), 99.2% (active); in test [2] (setting [7]), 2%; in test [2] (setting [8]), 79% (active); in test [2] (at 50.0 µM), 99% (active). For the same molecule, the growth inhibition in test [3] (setting [7]) was 27%; in test [3] (setting [8]), 72% (active); in test [3] (at 50.0 µM), 99.1% (active); in test [4] (setting [7]), -6%; in test [4] (setting [8]), 56%; in test [4] (at 50.0 µM) it was 97.8% (active). Moreover, the growth inhibition in test [5] (setting [7]) was -3%; in test [5] (setting [8]), 75% (active); in test [5] (at 50.0 µM), 99.2% (active); in test [6] (setting [7]) it was 20%; in test [6] (setting [8]), 91% (active); in test [6] (at 50.0 µM) it was 98.5% (active).
With `Cc1cc(=O)oc2c(C)c3oc(CBr)cc3cc12`, the growth inhibition in test [1] (setting [7]) was -11%; in test [1] (setting [8]), 79% (active); in test [1] (at 50.0 µM), 54.1%; in test [2] (setting [7]), 4%; in test [2] (setting [8]) it was 67%; in test [2] (at 50.0 µM), 62.7%. For the same molecule, the growth inhibition in test [3] (setting [7]) is -17%; in test [3] (setting [8]), 64%; in test [3] (at 50.0 µM), 69.8%; in test [4] (setting [7]), 32%; in test [4] (setting [8]), 56%; in test [4] (at 50.0 µM) it was 66.2%. Also, the growth inhibition was -4% in test [5] (setting [7]); 67% in test [5] (setting [8]); 65.4% in test [5] (at 50.0 µM); -2% in test [6] (setting [7]); 75% (active) in test [6] (setting [8]); 63.1% in test [6] (at 50.0 µM).
Turning to `O=C(Nc1ccccc1)OCCc1ccc(Br)cc1`, the growth inhibition in test [1] (setting [7]) is -10%; in test [1] (setting [8]), -9%; in test [1] (at 50.0 µM), 13.2%; in test [2] (setting [7]), -23%; in test [2] (setting [8]) it was -31%; in test [2] (at 50.0 µM), 23.7%. Also, the growth inhibition in test [3] (setting [7]) was -1%; in test [3] (setting [8]), -11%; in test [3] (at 50.0 µM), 14.4%; in test [4] (setting [7]), 1%; in test [4] (setting [8]), -2%; in test [4] (at 50.0 µM), -7.85%. In addition, the growth inhibition in test [5] (setting [7]) was -5%; in test [5] (setting [8]), 7%; in test [5] (at 50.0 µM) it was 6.1%; in test [6] (setting [7]), -5%; in test [6] (setting [8]), 0%; in test [6] (at 50.0 µM), -3.25%.
In the case of `CC1=NC(=Cc2ccc(Cl)cc2)C(=O)N1n1c(-c2ccccc2)nc2ccccc2c1=O`, the growth inhibition in test [1] (setting [7]) was -8%; in test [1] (setting [8]), 59%; in test [1] (at 50.0 µM) it was 67.3%; in test [2] (setting [7]) it was -10%; in test [2] (setting [8]) it was 83% (active); in test [2] (at 50.0 µM), 70.2% (active). For the same molecule, the growth inhibition is -7% in test [3] (setting [7]); 71% (active) in test [3] (setting [8]); 86% (active) in test [3] (at 50.0 µM); -24% in test [4] (setting [7]); 83% (active) in test [4] (setting [8]); 80% (active) in test [4] (at 50.0 µM). The growth inhibition in test [5] (setting [7]) is -6%; in test [5] (setting [8]), 87% (active); in test [5] (at 50.0 µM), 82% (active); in test [6] (setting [7]), 5%; in test [6] (setting [8]), 59%; in test [6] (at 50.0 µM) it was 81.5% (active).
`Nc1ncnc2c1c(-c1ccccc1)cn2-c1ccc(Cl)cc1`: the growth inhibition in test [1] (setting [7]) is 5%; in test [1] (setting [8]), 26%; in test [1] (at 50.0 µM) it was 22.2%; in test [2] (setting [7]), 2%; in test [2] (setting [8]), 10%; in test [2] (at 50.0 µM), 15.5%. For the same molecule, the growth inhibition in test [3] (setting [7]) was 16%; in test [3] (setting [8]), 61%; in test [3] (at 50.0 µM) it was 71.8% (active); in test [4] (setting [7]), 0%; in test [4] (setting [8]), 17%; in test [4] (at 50.0 µM), 42.8%. Moreover, the growth inhibition was 8% in test [5] (setting [7]); 5% in test [5] (setting [8]); -17.4% in test [5] (at 50.0 µM); 5% in test [6] (setting [7]); 23% in test [6] (setting [8]); 14.8% in test [6] (at 50.0 µM).
